This note sets out measurements from PubChem BioAssay (NCI).

Among the test systems are DU-145 prostate; MALME-3M melanoma; MDA-MB-231 breast; RXF 393 renal; SF-268 CNS; SF-295 CNS; SF-539 CNS; UACC-257 melanoma; M14 melanoma; HCT-15 colon; HT29 colon; SNB-75 CNS; SNB-19 CNS; U251 CNS; PC-3 prostate; UACC-62 melanoma; LOX IMVI melanoma; SK-MEL-28 melanoma; SK-MEL-5 melanoma.
Assay in all cases: NCI-60 one-dose screen, 48 h (100 = growth as untreated, 0 = no growth, -100 = all killed)
Conditions in all cases: 10 µM unless noted

The panel holds about 83,000 compounds, 20% with a hit somewhere; the sample as a whole holds those more often.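 Results are percent growth after 48 hours of single-concentration exposure. 100 means growth as in untreated cells, lower positive values show inhibition; negative values down to -100 show cell death.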 A number with no mark means an inactive call. Calls of active or inactive are those of the source. Rule for the calls: active = growth percent below 10; inactive = the rest.

Consider `O=[N+]([O-])c1ccc(NS(=O)(=O)c2ccccc2)c2ccccc12`, for which the growth with DU-145 prostate is 62.4%; in the experiment with MALME-3M melanoma it was 18.8%; in the experiment on MDA-MB-231 breast, 70.1%; in the experiment with RXF 393 renal, 41.6%; in the experiment with SF-268 CNS, 42.3%; in the experiment on SF-295 CNS, 43%. For the same compound, the growth in the experiment with SF-539 CNS was 45.1%; in the experiment with UACC-257 melanoma it was 16.3%; in the experiment with M14 melanoma it was 41%; with HCT-15 colon it was 46.8%; with HT29 colon it was 57.5%; in the experiment with SNB-75 CNS, 42.5%. For the same compound, the growth with SNB-19 CNS was 48.4%; in the experiment on U251 CNS it was 37.5%; in the experiment on PC-3 prostate it was 53.2%; in the experiment with UACC-62 melanoma, 22.7%; in the experiment on LOX IMVI melanoma it was 43.8%; in the experiment with SK-MEL-28 melanoma, 37.5%.

On to `C/C(=N/NC(=O)Cn1c2ccccc2c2ccncc21)c1cccs1`, for which the growth was 108% in the experiment on DU-145 prostate; 100% in the experiment with MALME-3M melanoma; 97.4% in the experiment with MDA-MB-231 breast; 98.7% in the experiment on RXF 393 renal; 95.5% in the experiment with SF-268 CNS; 109% in the experiment with SF-295 CNS. Moreover, the growth with SF-539 CNS was 108%; in the experiment on UACC-257 melanoma, 89.9%; with M14 melanoma it was 104%; with HCT-15 colon, 99.8%; in the experiment on SNB-75 CNS, 104%; with SNB-19 CNS it was 94.9%. The growth is 97.5% in the experiment with U251 CNS; 99.2% in the experiment on PC-3 prostate; 99.4% in the experiment with SK-MEL-5 melanoma; 95.8% in the experiment on UACC-62 melanoma; 104% in the experiment with LOX IMVI melanoma; 108% with SK-MEL-28 melanoma.

Turning to `CCCCCn1ncc(-c2c(O)c(O)cc3c(O)c(-c4c(C)cc5c(-c6cnn(CCCCC)n6)c(O)c(O)cc5c4O)c(C)cc23)n1`, the growth was 22.9% in the experiment on DU-145 prostate; 27% in the experiment with MALME-3M melanoma; 32.9% with MDA-MB-231 breast; -4.68% (active) in the experiment with RXF 393 renal; 5.18% (active) in the experiment with SF-268 CNS; 10% in the experiment with SF-295 CNS. For the same compound, the growth in the experiment on SF-539 CNS was 3.31% (active); with UACC-257 melanoma, 16.2%; with M14 melanoma, -20.8% (active); in the experiment with HCT-15 colon, 14%; with HT29 colon, -20.9% (active); with SNB-75 CNS it was 34.2%. The growth with SNB-19 CNS is 22%; in the experiment with U251 CNS, -33.3% (active); in the experiment on PC-3 prostate, -25.3% (active); in the experiment with SK-MEL-5 melanoma, -49.2% (active); in the experiment on UACC-62 melanoma, -11.8% (active); in the experiment on LOX IMVI melanoma it was -40.7% (active). Also, in the experiment with SK-MEL-28 melanoma, the growth is 25.9%.

As to `CC(C(=O)O)N1C(N)=NNC1c1ccccc1O` (configuration not stated), the growth was 102% in the experiment with DU-145 prostate; 85.6% in the experiment on MALME-3M melanoma; 76.6% in the experiment with MDA-MB-231 breast; 96.4% in the experiment with RXF 393 renal; 84% with SF-268 CNS; 99.3% in the experiment with SF-295 CNS. Moreover, the growth in the experiment with SF-539 CNS is 103%; in the experiment with UACC-257 melanoma, 87.1%; in the experiment on M14 melanoma, 96.9%; in the experiment on HCT-15 colon, 68.4%; in the experiment with HT29 colon it was 99.3%; in the experiment with SNB-75 CNS, 74.4%. Besides, the growth in the experiment with SNB-19 CNS is 88.5%; with PC-3 prostate, 83.3%; in the experiment with SK-MEL-5 melanoma, 85.5%; with UACC-62 melanoma it was 81.9%; with LOX IMVI melanoma it was 78.3%; in the experiment on SK-MEL-28 melanoma, 106%.

Take `COc1cc2ncnc(Oc3ccc(NC(=O)Nc4ccc(CN5CCOCC5)c(C(F)(F)F)c4)c4ccccc34)c2cc1OC`: the growth was 32.6% in the experiment with DU-145 prostate; -11.1% (active) in the experiment on MALME-3M melanoma; 51.2% with MDA-MB-231 breast; 20.8% with RXF 393 renal; 23.3% with SF-268 CNS; 40.6% in the experiment with SF-295 CNS. Also, the growth with SF-539 CNS was 55.4%; with UACC-257 melanoma, 21.1%; in the experiment with M14 melanoma, 20.4%; in the experiment on HCT-15 colon it was 32.9%; in the experiment with HT29 colon, 14.2%; in the experiment on SNB-75 CNS, 46%. Also, the growth with SNB-19 CNS was 55.2%; in the experiment with U251 CNS, 42.6%; in the experiment on PC-3 prostate, 40%; in the experiment with SK-MEL-5 melanoma, -26.5% (active); in the experiment on UACC-62 melanoma, 28%; with LOX IMVI melanoma, 21.5%. Besides, the growth with SK-MEL-28 melanoma is 2.47% (active).

On to `CCn1c(SCC(=O)c2ccc(Br)cc2)nnc1-c1cc2c([nH]c3ccccc32)c(-c2cccc(O)c2)n1`, for which the growth in the experiment with DU-145 prostate is 85.3%; in the experiment with MALME-3M melanoma, 64.6%; in the experiment with MDA-MB-231 breast it was 75.4%; with RXF 393 renal, 1.81% (active); in the experiment on SF-268 CNS, 72.5%; in the experiment with SF-295 CNS, 41.1%. Moreover, the growth in the experiment with SF-539 CNS is 60.9%; with UACC-257 melanoma, 83.8%; in the experiment with M14 melanoma, 72.2%; with HCT-15 colon, 56.2%; with HT29 colon, 91.6%; with SNB-75 CNS, 60.9%. Further, the growth is 98.9% in the experiment on SNB-19 CNS; 58.5% with U251 CNS; 68.6% in the experiment with PC-3 prostate; 52.7% in the experiment with SK-MEL-5 melanoma; 89.6% in the experiment with UACC-62 melanoma; 48.2% in the experiment on LOX IMVI melanoma. Besides, in the experiment on SK-MEL-28 melanoma, the growth is 73.7%.

On to `COc1ccccc1S(=O)(=O)Nc1ccc2c3c(cc(-c4cnn(C5CC5)c4)nc13)C(=O)N2C`, for which the growth in the experiment on DU-145 prostate is 85.1%; in the experiment on MALME-3M melanoma, 63.9%; with MDA-MB-231 breast, 52.8%; with RXF 393 renal it was 89.8%; in the experiment on SF-268 CNS, 84.3%; in the experiment on SF-295 CNS, 53.7%. The growth was 60.8% in the experiment on SF-539 CNS; 66.2% with UACC-257 melanoma; 61.1% with M14 melanoma; 62.7% with HCT-15 colon; 19.2% with SNB-75 CNS; 77.6% in the experiment on SNB-19 CNS. The growth was 81.6% in the experiment with U251 CNS; 61.3% with PC-3 prostate; 57.5% in the experiment on SK-MEL-5 melanoma; 35.4% with UACC-62 melanoma; 47.5% in the experiment on LOX IMVI melanoma; 77% in the experiment on SK-MEL-28 melanoma.

Turning to `C=C1C(=O)O[C@H]2[C@H]1CC/C(COC(=O)c1cccc3ccccc13)=C\CC[C@@]1(C)O[C@@H]21`, the growth is -95.1% (active) in the experiment on DU-145 prostate; -74.5% (active) in the experiment on MALME-3M melanoma; -67.7% (active) in the experiment with MDA-MB-231 breast; -89.6% (active) in the experiment with RXF 393 renal; -66.4% (active) with SF-268 CNS; 47.8% with SF-295 CNS. The growth in the experiment on SF-539 CNS was -93.1% (active); in the experiment on UACC-257 melanoma it was -13.9% (active); with M14 melanoma, -58.7% (active); with HCT-15 colon, -46.9% (active); in the experiment with HT29 colon, -84.2% (active); with SNB-75 CNS, 29%. The growth is 10.5% in the experiment with SNB-19 CNS; -83.7% (active) with U251 CNS; -70.9% (active) in the experiment with PC-3 prostate; -76.9% (active) in the experiment on UACC-62 melanoma; -92.2% (active) in the experiment with LOX IMVI melanoma; -56.7% (active) in the experiment with SK-MEL-28 melanoma.
